Screening results deposited in PubChem BioAssay by National Center for Advancing Translational Sciences (NCATS).
ALDH1A1 inh – inhibitors of human aldehyde dehydrogenase 1A1; AID 1030; Purified ALDH1A1, NADH fluorescence, propionaldehyde substrate; Potency, µM (titrated, usually from 75.3 µM), actives largely listed as inhibitors; actives 7.3% (n = 220,000)
PNC inhibitor – inhibitors of perinucleolar compartment assembly | actives 3.1% (n = 140,000) | activity change (PNC), negative = inhibition, % at 10 µM | PC3M PTB-GFP, PNC prevalence imaging, 16 h; hits give low values | AID 2417;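 active = readout at or below -70, meaning at least 70% loss of cells showing the perinucleolar compartment, a nuclear body marking cancer cells; inconclusive = readout between -30 and a set limit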
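PC3M cells stably expressing PTB-GFP, 750–1000 cells/well, treated 16 h at 37 °C with compound (23 nl of library stock), in duplicate. After paraformaldehyde fixation and Hoechst stain, imaged at 20x; PNC prevalence scored by image analysis.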
Lamin A splicing – changes lamin A minigene splicing in HeLa cells; HeLa LMNA splicing GFP/RFP minigene ratio, 48 h; Potency, µM (series often up to 46.1 µM), most hits filed as inhibitors; actives 0.01% (n = 200,000); AID 1487; active = well fitted inhibition curve with a large enough effect in the signal ratio, with a control signal flat, not every such curve was filed as active; inconclusive = small, poorly fitted or top-dose-only effect, or effect the other way, or a change in a side signal; the % refers to the signal ratio
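S3 HeLa stable clones carrying a lamin A-EGFP splicing minigene plus DsRed2 were seeded at 600 cells/well in Opti-MEM with 2% FBS, pin-dosed and incubated 48 h at 37°C. Acumen cytometry (488 nm) gave the GFP/RFP total-intensity ratio.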
Luc counter – counter-screen: inhibitors of Kinase-Glo firefly luciferase. Q27757. Kinase-Glo luciferase, ATP luminescence, 8 min. Potency, µM (titrated, usually from 38.3 µM), actives largely listed as inhibitors. actives 0.28% (n = 200,000). AID 1379; active = well fitted inhibition curve with a large enough effect; inconclusive = small, poorly fitted or top-dose-only effect; note: nearly all actives have a fitted effect of over 60% in size
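Inhibition of Kinase-Glo luciferase light generation was assessed at 10 uM ATP in pH 7.2 imidazole buffer, with luminescence measured after eight minutes at ambient temperature.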
HPGD inh – HPGD (human) dehydrogenase inhibition. P15428. purified HPGD, NADH fluorescence kinetic, PGE2 substrate. Potency, µM, actives largely listed as inhibitors. actives 4.3% (n = 150,000)
Target sequence (P15428 whole entry, looked up): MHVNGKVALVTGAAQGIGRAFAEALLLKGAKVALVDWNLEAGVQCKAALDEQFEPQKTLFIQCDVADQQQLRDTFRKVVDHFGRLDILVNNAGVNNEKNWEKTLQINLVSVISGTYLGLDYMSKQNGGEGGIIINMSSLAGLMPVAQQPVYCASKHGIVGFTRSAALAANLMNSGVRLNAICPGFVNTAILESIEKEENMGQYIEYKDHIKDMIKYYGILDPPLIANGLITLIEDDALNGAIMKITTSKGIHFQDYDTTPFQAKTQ
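NADH formation kinetics: reaction with 30 uM PGE2 and 1 mM NAD+ (final), 20 nM enzyme, Tris-HCl pH 8 with Tween 20, after 15 min compound preincubation at room temperature. Fluorescence change, last versus first of five reads.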
A number is an active result; - = inactive; ? = inconclusive; . = no result given; [ ] = dose if it differs, or a comment. In the library only some 10% were active in any assay of this set; here they are far more common. Unless noted, calls come from the whole dose curve; as a rule, active = well fitted inhibition curve with a large enough effect (not every such curve was filed as active); inconclusive = small, poorly fitted or top-dose-only effect, or another doubt; inactive = no such curve, though single readings can be large or run the other way.

SMILES	ALDH1A1 inh	PNC inhibitor	Lamin A splicing	Luc counter	HPGD inh
Cc1ccsc1/C=C1\SC(N2CC(C)OC(C)C2)=NC1=O (centres undefined)	17.8µM	-	-	-	-
Cc1cc(NCCCCO)n2c(nc3ccccc32)c1C#N	?	?	?	-	?
O=S(=O)(NC1CCCCCC1)c1cccc2cccnc12	14.1µM	-	?	-	-
COc1cccc(C(=O)NC(=S)Nc2ccc(Cl)c(C(=O)O)c2)c1	?	-	-	-	-
COC(=O)CC[C@@H](C)[C@@H]1CC[C@@H]2[C@@H]3CC[C@H]4C[C@@H](O)CC[C@@]4(C)[C@@H]3CC[C@]21C	-[13.5 µM]	.	.	-[7.66 µM]	-
COc1ccc(-n2c(COc3ccc4c(c3)OCO4)nnc2SCC(=O)O)cc1	2.51µM	.	.	-	.
Oc1ccc(/C=N/NC(=S)N/N=C/c2ccc(O)cc2)cc1	-	.	.	4.5µM	.
CS(=O)(=O)N1CCN(c2ccccc2NC(=O)C(c2ccccc2)c2ccccc2)CC1	6.3µM	?	-	-	-
Cc1ccc(N2C(=O)[C@@H]3[C@H](C2=O)[C@H]2C=CC=NN2[C@@H]3C(=O)Nc2ccc(Cl)cc2)cc1	7.9µM	-	-	-	35µM
COc1ccc(C(=O)NCc2ccc3[nH]c(C)cc3c2)cc1OC	20µM	.	.	-	.
Cc1cccc(/C(N)=N/OC(=O)c2ccc(F)cc2)c1	-	-	-	11µM	-
CS(=O)(=O)c1ccc(C(O)C(CO)NC(=O)C(Cl)Cl)cc1 (centres undefined)	-	.	.	-	-
O=C(CCCC(=O)NCc1ccc(F)cc1)NCc1ccc(F)cc1	-	.	?	-	.
Cc1nn2c(=O)cc(COC(=O)c3ccc(NC(=O)c4cccc(Br)c4)cc3)nc2s1	.	.	-	.	.
CN(C)c1ccc(Nc2ncnc3c2c(-c2ccccc2)cn3-c2cccc(Cl)c2)cc1	.	.	-	.	.
COc1cc(Cl)c(C)cc1NC(=O)CSc1cc(Cl)ccc1Cl	-	-119	-	-	-
CC(C)CN1CCCC2(CCN(C(=O)c3cccc(F)c3)CC2)C1	?	.	.	-	-
O=C1N=C(N2CCc3ccccc3C2)S/C1=C\c1cccc(O)c1	2.5µM	-	-	-	5µM
CC1=C(C(=O)OCc2ccccc2)C(C2CC2)NC(=O)N1CCCCCC(=O)O (centres undefined)	?	.	.	-	-
COc1ccc(CC(=O)N2CC(=O)N(CCc3ccccc3)C(=O)C2)cc1	10µM	-	-	-	-
CCOc1ccccc1Nc1cc(C)nc2nc(C)nn12	-	-	-	-	1.6µM
O=[N+]([O-])c1cccc(/C=C2\CCC(/C=N/Nc3ccc4ccccc4n3)=C2N2CCOCC2)c1	?	-	-	-	-
Cc1ccc(CNC(=O)CN2CCCN(Cc3ccc(F)cc3)S2(=O)=O)cc1	.	.	-	.	.
COC(=O)CNC(=O)C(C)NC(=O)OCc1ccccc1 (centres undefined)	-	-126.9	-	-	-
O=C1/C(=N/n2cnnc2)c2ccccc2N1Cc1ccccc1	0.089µM	-	-	-	-
SMILES	ALDH1A1 inh	PNC inhibitor	Lamin A splicing	Luc counter	HPGD inh
N#C/C(C(=O)N1CCCC1)=C1/N=C(N)c2ccccc21	?	?	-	-	-
COCCN(CCOC)c1cc(C)c(C#N)c2nc3ccccc3n12	?	-95.0	-	-	?
COC(=O)c1sc(NC(=O)c2cccc([N+](=O)[O-])c2)c(C(N)=O)c1C	10µM	?	?	-	28µM
CN(C)S(=O)(=O)Oc1cccc(C(=O)Nc2ccc([N+](=O)[O-])cc2)c1	4.5µM	.	?	-	.
CCOC(=O)N1CCC(NC(=O)C2CCCN(S(=O)(=O)c3ccc4c(c3)oc(=O)n4C)C2)CC1 (centres undefined)	-	-89.9	?	-	-
Cc1cc(C)cc(NC(=O)c2ccc(CSc3nnnn3C)cc2)c1	-	-	?	-	-
O=C(NCc1ccccc1)c1cccc(Br)n1	-	?	-	-	31.6µM
O=C1CCC=C1C(O)c1ccc(Cl)cc1 (centres undefined)	-	.	.	-	-
O=C(Oc1ccc(Cl)cc1)c1ccc(N2CCOCC2)c([N+](=O)[O-])c1	?	?	-	-	-
O=C(Cc1ccc(F)cc1)N/N=C/c1ccc(-c2ccc(Cl)c(C(=O)O)c2)o1	?	.	.	-	.
NC(=O)C[C@@H]1N[C@]2(C(=O)Nc3ccccc32)[C@@H]2C(=O)N(c3cc(C(F)(F)F)ccc3Cl)C(=O)[C@H]12	-	-	-	-	-
Cn1c(=O)c(-c2cc(F)cc(F)c2)nc2cnc(N3CCOCC3)nc21	-	.	-	.	.
COc1cccc(-n2c(C)cc(/C=C3/C(=N)N4C(=NC3=O)SN=C4S(C)(=O)=O)c2C)c1	32µM	.	.	-	.
CCOC(=O)c1nn(-c2ccccc2)c(=O)c2c(N)scc12	?	-	-	-	-
Cc1ccc(/C=C/C(=O)N2CCN(c3ncccn3)CC2)o1	3.5µM	-	-	-	20µM
Cc1ccc(S(=O)(=O)NC(CC(=O)N2CCOCC2)c2ccco2)cc1 (centres undefined)	12.6µM	-90.9	?	-	-
O=C(c1ccc2c(=O)n(-c3ccccc3)c(=O)[nH]c2c1)N1CCN(c2ccc(F)cc2)CC1	-	-	?	-	-
CCC(C)(C)NC(=O)Cc1ccc(C)cc1	-	-	-	-	14µM
CNc1ncnc2c1ncn2[C@H]1C[C@H](OP(=O)(O)O)[C@H](COP(=O)(O)O)O1	-	.	.	-	-
Cc1c(Cl)cccc1NC(=O)CSc1nc(=O)n(Cc2cccnc2)c2c1CCC2	.	.	-	.	.
C=C(C(C)=O)C(O)c1ccc(C(F)(F)F)cc1 (centres undefined)	-	.	.	-	-
Cc1cc(NC(c2cccnc2)c2ccc3cccnc3c2O)no1 (centres undefined)	-	-	?	-	-
COc1ccc(C(=O)N2CCC3(CC2)CN(c2ccccn2)C3)cc1	?	.	.	-	?
COc1nc(NCCO)nc(Nc2ccc([N+](=O)[O-])cc2)n1	?	-	-	-	20µM
NN/C(=C\[N+](=O)[O-])Nc1ccccc1	?	.	?	-	.
SMILES	ALDH1A1 inh	PNC inhibitor	Lamin A splicing	Luc counter	HPGD inh
O=C(Nc1ccc(S(=O)(=O)Nc2ccccc2)cc1)N1CCCC1	.	.	-	.	.
COc1ccc(C(=O)CCN2CCCCCC2)cc1	0.063µM	-	?	-	-
COc1ccc(NC(=O)CSc2nc3ccccc3c(=O)n2CCCN2CCCCC2)c(OC)c1	10µM	-	-	-	-
COC(=O)CSc1nsc(SCC(=O)OC)c1C#N	-	?	-	-	-
CCOCCCNc1nc(C)nc2c1nnn2Cc1c(F)cccc1Cl	8.91µM	.	-	-	.
O=C(Cc1ccc(Cl)cc1Cl)Nc1cccc(S(=O)(=O)Nc2ccccc2F)c1	3.5µM	-	?	-	3.5µM
C(=N\N1CCN(c2ccccn2)CC1)/c1ccccn1	-	.	.	.	.
O=[N+]([O-])c1ccc(N2CCN(C(=S)NCc3ccc(Cl)cc3)CC2)cc1	11µM	.	.	.	.
O=S(=O)(c1ccccc1)c1nc(-c2ccco2)oc1NCCCn1ccnc1	25µM	-	-	-	-
CS(=O)(=O)Nc1ccc(C(=O)N2CCCCC2)cc1	?	-	-	-	14µM
